Results published in the supplement of paper PMC4466236.
Over roughly 33,000 sequences, “E-score (dimensionless, -0.5 to 0.5)” has its median near -0.058; the highest 2% begin near 0.35. The sample holds the highest values, similar sequences and a random draw of the others, so the mix is not that of the screen.

test system: MvaT; experiment: PBM 8-mer E-score (mean of HK and ME arrays) (E-score (dimensionless, -0.5 to 0.5)); higher = stronger relative binding preference
In short: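 Full-length P. aeruginosa MvaT, with glutathione S-transferase fused to its N-terminus (cloned into pTH6838 by isothermal assembly), was tested by protein binding microarray using a previously described protocol. Two universal double-stranded 60-mer arrays (ME and HK) were used, each with a constant 25-mer primer region and a variable 35-mer region covering all 8-mers. The rank-based 8-mer E-score (-0.5 to 0.5) is the mean of the two arrays, parsed with a custom Python script.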

Sequence | PBM 8-mer E-score
AATATAGC | 0.343
CTATATGA | 0.124
CGTTATAG | 0.2
AACATTAC | 0.234
ACACTTGC | -0.00708
CTTTAAAC | 0.229
AATAAAGC | 0.292
AGAAATAA | 0.37
AAATAATT | 0.438
CATGAGAA | -0.0314
TAATAGAA | 0.254
CAGAAAGA | 0.0379
GATTCTGC | -0.159
GGTTATAC | 0.0501
CTTATAGA | 0.0191
CAATATCA | 0.304
CTATAACC | 0.155
CTTATATA | 0.452
ACAATATG | 0.262
TGATGGAA | 0.0193
CATTAACA | 0.274
ACTTATAG | 0.251
CGTAATAC | 0.208
CGTAATCA | 0.0215
ACATAAAT | 0.301

Sequence | PBM 8-mer E-score
ACAACCTG | -0.038
AAAATTAA | 0.387
GAGTAGAA | 0.0154
AGTCTTAC | 0.0995
TTATACAA | 0.359
ATAATAAC | 0.422
ATAAAAAC | 0.274
AACCCAGT | -0.0508
ACAGTCTA | -0.0014
ACTAATAT | 0.407
AAATAACT | 0.375
GTACATGA | 0.066
CTACATGC | -0.081
GTGTTATA | 0.32
GCATCAGC | -0.135
GGAATTAC | 0.149
GCGTGTAC | -0.107
GAATAATC | 0.188
TTATTAAA | 0.409
TATTCGGA | -0.000615
CAGACAAA | 0.0494
CGTTAATA | 0.31
AGTTTATC | 0.144
CACTTCGC | -0.174
CCCTTCAG | -0.27

Sequence | PBM 8-mer E-score
GTAATTGA | 0.264
AGATATAC | 0.155
ATTATAAT | 0.468
TACTTATA | 0.389
AGATCTCC | -0.204
ATAATCTA | 0.344
AACACCCG | 0.00525
AGAGATGC | -0.101
CCGTAGGA | -0.216
ATTCCGGA | 0.138
AGGACGGA | -0.0832
CCTCATAA | -0.0267
ATAATGTA | 0.401
AAAGTATG | 0.216
ATAATTGA | 0.338
CCTTAATA | 0.298
AATCCGCC | -0.0734
ATTTAAGC | 0.309
GAGGAAAC | -0.144
AGATCGAG | -0.129
AGATACCC | -0.0322
ACTATTAT | 0.425
AAATACAT | 0.33
TTTATAAA | 0.411
ACTATACT | 0.228

Sequence | PBM 8-mer E-score
TAGTATAA | 0.384
ATTATACC | 0.337
GCTGCTAA | -0.101
AGAGGCTG | -0.304
GATAAAGA | 0.271
CAAATTTA | 0.22
AGAAATCA | -0.0327
AGAGTTCG | 0.00443
GCCACGCA | -0.169
CGCAACCC | -0.0943
CGAATATA | 0.355
ATTCCTCA | 0.129
AATAATGA | 0.361
GATAAGGA | -0.0851
CTAAATGA | 0.126
AAACCATA | 0.251
AACTTAAT | 0.381
AACATACA | 0.36
CATACTAA | 0.198
ACCTGTCG | -0.277
ATGATATG | 0.199
ATTAAACA | 0.391
AATAATTA | 0.463
GCCTGACA | -0.188
CCCTTTCC | -0.188

Sequence | PBM 8-mer E-score
CTTTATAC | 0.264
CGTCTCAG | -0.227
TAACATAA | 0.303
CAGTTATG | 0.189
GACGACGA | 0.0375
AAGTACTC | 0.137
TAAGGGCA | 0.0358
ATGACACG | -0.12
AGACTTGG | -0.179
ACTTAAAA | 0.226
TAAAAAAA | 0.321
TAAAATAA | 0.438
ACAATAAC | 0.324
ATCATTAC | 0.235
ATCCATGC | -0.188
AACTTATC | 0.351
AGCTAATC | -0.0533
AGCAGGAA | -0.195
TCAGCCCA | -0.133
TAGTAAAA | 0.315
GTATAAAC | 0.316
GGTCGCGA | -0.238
ACACCATA | 0.0603
GATTTGTA | 0.205
GCTGCCAA | -0.0483

Sequence | PBM 8-mer E-score
ACAGGCAC | -0.193
TCAAGTGA | -0.00408
AAAAGTTT | 0.352
ATAAGTCA | 0.17
GGATACGA | 0.0766
AAGTTACT | 0.339
CTGAATGC | -0.0524
ACAGGACT | -0.164
ATTATTTG | 0.351
CGGGCCAA | -0.118
AGCTATAT | 0.328
TCTGAGAA | -0.0369
GGTATTAA | 0.34
AGAATAGG | -0.0847
GAATTAAC | 0.256
ACATTAAA | 0.359
GCGGGGAA | -0.103
GAGGGGAC | -0.373
GTAAGCGA | 0.0773
GTAACTGA | 0.199
GGTTTATA | 0.242
ATAACTTG | 0.38
ATCTATAC | 0.138
AACAATTG | 0.217
GGCGTGGA | -0.173

Sequence | PBM 8-mer E-score
CAAACTAC | 0.248
TAGTTATA | 0.402
AGAATTAG | 0.00537
AATACTAC | 0.271
ATAAATAT | 0.44
TCATATGA | 0.204
AATATCAA | 0.338
AAACTTTA | 0.357
TACTGTAA | 0.336
CGCACCCC | -0.26
CGCACCCG | -0.242
TATATCAA | 0.352
GAGCACGA | -0.273
AACTTAAA | 0.352
AATGTAAT | 0.365
ACATATAG | 0.264
GCTATTAA | 0.272
AACTTTCG | 0.255
ACGATATA | 0.328
TTAAATAA | 0.445
AAGTTTAA | 0.357
AAGGGTAA | 0.109
